In the library only some 21% were active in any assay of this set; here they are far more common.
Cycloheximide cs: Cycloheximide Counterscreen for Small Molecule Inhibitors of Shiga Toxin | cell reporter, cycloheximide protein synthesis inhibition counterscreen | max response, % | 12% of 300,000 active | AID 2314, 2010; in the data active = max response mostly above about 13%, no sharp cut-off; inactive = mostly below about 14%; also: read at 38.3 µM for the half of the compounds with a filed dose; 0% is about no effect
Pf growth 96h: Primary qHTS for delayed death inhibitors of the malarial parasite plastid, 96 hour incubation; P. falciparum luciferase reporter growth, 96 h; Potency, µM (doses to about 28.7 µM), without a hit: top-dose activity change, negative = inhibition, usual class: inhibitors; 6.9% of 320,000 active; AID 504834, 2011; also: potency is read from the fitted curve at half-maximal effect; % is scaled to controls: 0 for no effect and ±100 for the full control effect
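P. falciparum expressing integrated firefly luciferase grown in erythrocytes (2% hematocrit, 0.05% parasitemia final) with compounds for 96 hours at 37 C, 5% CO2. Growth inhibition read as loss of luminescence after adding luciferase detection reagent.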
Sm TGR block: qHTS Assay for the Inhibitors of Schistosoma Mansoni Peroxiredoxins; Schistosoma mansoni thioredoxin glutathione reductase (TGR), Q962Y6; purified TGR, DTNB reduction, TNB absorbance 405 nm; Potency, µM (highest dose often 114 µM), for the others: at the highest dose activity change, negative = inhibition, hits mostly inhibitors; 3% of 360,000 active; AID 485364, 2010; also: potency is read from the fitted curve at half-maximal effect; % is scaled to controls: 0 for no effect and ±100 for the full control effect; nearly all actives have a fitted effect of over 60% in size
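First, TGR (20 nM dispensed) and NADPH were mixed with compound. Second, a 15 min room-temperature incubation followed. Third, further NADPH and then DTNB were added to start the reaction. Finally, TNB absorbance was monitored kinetically.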
Pf growth 48h: Primary qHTS for delayed death inhibitors of the malarial parasite plastid, 48 hour incubation | 5.9% of 310,000 active | Potency, µM (top dose mostly 28.7 µM), without a hit: at the top dose activity change, negative = inhibition, hits mostly inhibitors | AID 504832, 2011 | P. falciparum luciferase growth in erythrocytes, 48 h; also: potency is read from the fitted curve at half-maximal effect; % is scaled to controls: 0 for no effect and ±100 for the full control effect
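Luciferase-expressing P. falciparum in infected erythrocytes (2% hematocrit, 0.1% parasitemia final) in RPMI 1640/0.5% Albumax were exposed to compound for 48 hours at 37 C, 5% CO2; growth read as luminescence.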
NS1 function inh: qHTS Assay for Inhibitors of Influenza NS1 Protein Function. Potency, µM (top dose mostly 46.1 µM), for inactives: at the highest dose activity, positive = more growth. 0.4% of 270,000 active. AID 2326, 2010; calls by dose curve; also: potency is read from the fitted curve at half-maximal effect; actives are rising curves; nearly all actives have a fitted effect of over 50% in size
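Read-out: OD600 growth recovery of NS1-expressing budding yeast. Cells grown overnight at 30C in -URA glucose medium, washed, resuspended and diluted 1:100 in 2% galactose assay medium, pH 6.0. Same strain lacking NS1 served as positive control.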
Shiga toxin inh: A qHTS for Small Molecule Inhibitors of Shiga Toxin. inhibition, % at 38.7 µM. Vero cells, Shiga toxin protein synthesis inhibition reporter. AID 2315, 2010. 9.2% of 290,000 active; in the data active = inhibition mostly above about 28%, no sharp cut-off; inactive = mostly below about 43%; also: 0% is about no effect
Numbers without * were called inactive. Unless noted, calls follow the shape of the dose curve; as a rule, active = well fitted curve in the direction sought with a large enough effect; inconclusive = small, poorly fitted or top-dose-only effect, or another doubt; inactive = no such curve, though single readings can be large; an effect the other way counts as inactive or inconclusive.

Screening CC1CCCC(NC(=O)NC(=O)COC(=O)c2ccc(O)cc2O)C1C (stereo unspecified) returned Pf growth 96h inconclusive, Sm TGR block 0% and Pf growth 48h 7.4µM*.
COC(=O)N/N=C/c1ccc(OC(=O)/C=C/c2ccco2)cc1 was read as Cycloheximide cs 12, Pf growth 96h 15%, Sm TGR block inconclusive, Pf growth 48h 11%, NS1 function inh -1% and Shiga toxin inh 30.
COC(=O)c1ccc(COC(=O)c2[nH]c(C)c(C(C)=O)c2C)o1 was read as Cycloheximide cs 13, Pf growth 96h 12%, Sm TGR block 64%, Pf growth 48h -9%, NS1 function inh -12% and Shiga toxin inh 36.
For CCCCC[n+]1ccn(C2=C([O-])c3ccccc3C(=O)/C2=N\S(=O)(=O)c2ccc(Cl)cc2)c1 the results were Cycloheximide cs 2, Pf growth 96h inconclusive, Sm TGR block 0%, Pf growth 48h 0%, NS1 function inh -6% and Shiga toxin inh 19.
`Cc1sc2ccc3sccc3c2[n+]1C` gave Cycloheximide cs -2, Pf growth 96h 15µM*, Sm TGR block -2%, Pf growth 48h -4%, NS1 function inh 5% and Shiga toxin inh -9.
Screening Cc1ccc(-c2nc3nc(C)cc(N4CCN(c5cccc(C)c5C)CC4)n3n2)cc1 returned Sm TGR block 56µM*.
`CCn1cc(Br)c(C(=O)Nc2nccs2)n1` gave Cycloheximide cs 27*, Pf growth 96h 23%, Pf growth 48h 24%, NS1 function inh 2% and Shiga toxin inh 73*.
O=S(=O)(c1ccccc1)N1CCN(C(=S)NCCc2ccccc2)CC1 was read as Cycloheximide cs -3, Pf growth 96h inconclusive, Sm TGR block 11%, Pf growth 48h inconclusive, NS1 function inh -2% and Shiga toxin inh -12.
For CC1C(=O)NN=C1C(=O)N/N=C/c1cccs1 (stereo unspecified) the results were Cycloheximide cs 19*, Pf growth 96h 26%, Sm TGR block 4%, Pf growth 48h 87% and Shiga toxin inh 86*.
CN(C(=O)c1ccccn1)c1nnc(-c2cccnc2)s1 was read as Cycloheximide cs 54*, Pf growth 96h -1%, Sm TGR block -12%, Pf growth 48h 15%, NS1 function inh 0% and Shiga toxin inh 32.
O=c1c(-c2cnn(-c3ccccc3)c2)coc2cc(O)ccc12 was read as Cycloheximide cs 47*, Pf growth 96h 39%, Sm TGR block 9%, Pf growth 48h 385%, NS1 function inh -49% and Shiga toxin inh 108*.
`COc1ccc(OC)c(-n2c(-c3ccc(O)cc3O)n[nH]c2=S)c1` gave Cycloheximide cs 6, Pf growth 96h 0.013µM*, Sm TGR block -3%, Pf growth 48h inconclusive, NS1 function inh -7% and Shiga toxin inh -7.
`CN(Cc1ccco1)C(=O)Cn1cc(S(=O)(=O)N2CCCC2)c(S(=O)(=O)N2CCCC2)c1` gave Cycloheximide cs -1, Pf growth 96h inconclusive, Sm TGR block 35µM*, Pf growth 48h -23%, NS1 function inh 10% and Shiga toxin inh -3.
Screening CC(=O)C(=O)O returned Cycloheximide cs -3 and Shiga toxin inh 16.
`CC(C)CS(=O)(=O)c1oc(-c2ccc(F)cc2)nc1S(=O)(=O)c1ccccc1` gave Sm TGR block 1.1µM*.
Screening CSc1nc(N)c2c3c(sc2n1)COC(C(C)C)C3 (stereo unspecified) returned Cycloheximide cs -2, Pf growth 96h 5.2µM*, Sm TGR block -21%, NS1 function inh -2% and Shiga toxin inh -6.
Screening COc1ccccc1NC(=O)CSc1nnc2c(n1)[nH]c1ccccc12 returned Sm TGR block 0%.
`CC(=O)NCCC(=O)Nc1nc2ccc(Oc3ccccc3)cc2s1` gave Cycloheximide cs 62*, Pf growth 96h 285%, Sm TGR block 11%, Pf growth 48h 163%, NS1 function inh -17% and Shiga toxin inh 101*.
O=C(CN1C(=O)CSc2ccc(S(=O)(=O)N3CCCC3)cc21)NCc1ccc(Cl)cc1 was read as Sm TGR block 8%.
`FC(F)(F)c1cc(Nc2ccccc2)nc(-c2ccccn2)n1` gave Cycloheximide cs 2, Pf growth 96h inconclusive, Sm TGR block 0%, Pf growth 48h 2.9µM*, NS1 function inh -6% and Shiga toxin inh -7.
Screening Cc1sc(NC(=O)c2ccc(F)cc2)c(CN2CCCCCC2)c1C returned Cycloheximide cs 43*, Pf growth 96h -14%, Sm TGR block -4%, Pf growth 48h -23%, NS1 function inh -11% and Shiga toxin inh 175*.
For CCN(CC)c1ccc(C=N/C(C#N)=C(\N)C#N)cc1 the results were Cycloheximide cs 28*, Sm TGR block -28%, Pf growth 48h 53%, NS1 function inh -12% and Shiga toxin inh 54*.
Screening COCCCNC(=O)CN(c1cc([N+](=O)[O-])ccc1OC)S(C)(=O)=O returned Cycloheximide cs -1, Pf growth 96h 95%, Sm TGR block 22%, Pf growth 48h 37%, NS1 function inh 0% and Shiga toxin inh -11.
For CCCCCCCCCCCCC/C=C/[C@@H](O)[C@H](CO)NC(=O)CCCCC the results were Cycloheximide cs 2 and Shiga toxin inh 21.
O=C(NCCCN1CCCCC1)C1CCN(S(=O)(=O)N2CCC3(CC2)OCCO3)CC1 was read as Cycloheximide cs -3, Pf growth 96h inconclusive, Sm TGR block 2%, Pf growth 48h 35%, NS1 function inh inconclusive and Shiga toxin inh 1.
Screening COC(=O)CN(C)C1CC(=O)N(c2ccc(Cl)cc2)C1=O (stereo unspecified) returned Cycloheximide cs -2, Pf growth 96h 0%, Sm TGR block 6.3µM*, Pf growth 48h 6%, NS1 function inh -48% and Shiga toxin inh -9.
CSc1nc(/C=C2\C=Nc3ccccc32)c(O)n1C was read as Cycloheximide cs 17*, Pf growth 96h 32%, Sm TGR block 3%, Pf growth 48h inconclusive, NS1 function inh -8% and Shiga toxin inh 117*.

Bioassay records: PubChem BioAssay, National Center for Advancing Translational Sciences (NCATS)
